# Shown are actives, neighbours in structure and some others; about 21% of the full set was active somewhere.
# Pf growth 48h: inhibits P. falciparum growth in the first generation, 48 h; 310,000 compounds, 5.9% hits; AID 504832; P. falciparum luciferase growth in erythrocytes, 48 h; Potency, µM (top dose mostly 28.7 µM), without a hit: top-dose activity change, negative = inhibition, hits mostly inhibitors; active = well fitted inhibition curve with a large enough effect; inconclusive = small, poorly fitted or top-dose-only effect, or another doubt; inactive = no such curve, though single readings can be large or run the other way; also: potency is read from the fitted curve at half-maximal effect; % is scaled to controls: 0 for no effect and ±100 for the full control effect
#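 Parasite viability was followed by luminescence of a genomically integrated firefly luciferase. Cultures held 0.1% parasitemia at 2% hematocrit (final), incubated under 5% CO2 at 37 C.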
# Pf growth 96h: inhibits malaria parasite growth, 96 h | P. falciparum luciferase reporter growth, 96 h | Potency, µM (doses to about 28.7 µM), without a hit: top-dose activity change, negative = inhibition, actives largely listed as inhibitors | 320,000 compounds, 6.9% hits; active = well fitted inhibition curve with a large enough effect; inconclusive = small, poorly fitted or top-dose-only effect, or another doubt; inactive = no such curve, though single readings can be large or run the other way; also: potency is read from the fitted curve at half-maximal effect; % is scaled to controls: 0 for no effect and ±100 for the full control effect
#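 96 h incubation, 37 C, 5% CO2, of luciferase-reporter P. falciparum-infected RBCs (2% hematocrit, 0.05% parasitemia final) with test compounds; endpoint luminescence.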
# CHX counter: counter-screen for Shiga toxin inhibitors: cycloheximide protein synthesis inhibition | 300,000 compounds, 12% hits | max response, % | cell reporter, cycloheximide protein synthesis inhibition counterscreen | AID 2314; in the data active = max response mostly above about 13%, no sharp cut-off; inactive = mostly below about 14%; also: read at 38.3 µM for the half of the compounds with a filed dose; 0% is about no effect
# Shiga inhibitor: Shiga toxin inhibition; Vero cells, Shiga toxin protein synthesis inhibition reporter; inhibition, % at 38.7 µM; 290,000 compounds, 9.2% hits; AID 2315; in the data active = inhibition mostly above about 28%, no sharp cut-off; inactive = mostly below about 43%; also: 0% is about no effect
# SARS PLP yeast: inhibitors of SARS-CoV papain-like protease in yeast. S. cerevisiae expressing SARS-CoV PLpro, growth rescue. Potency, µM (doses to about 32.9 µM), without a hit: top-dose activity, positive = growth rescue, actives largely listed as activators. 330,000 compounds, 0.19% hits. AID 485353; also: potency is read from the fitted curve at half-maximal effect; 0% is about no effect; nearly all actives have a fitted effect of over 55% in size
# NS1 inh: inhibitors of influenza NS1 protein function | 270,000 compounds, 0.4% hits | Potency, µM (doses to about 46.1 µM), without a hit: at the highest dose activity, positive = more growth | AID 2326; also: potency is read from the fitted curve at half-maximal effect; actives are rising curves; nearly all actives have a fitted effect of over 50% in size
#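 Read-out: OD600 growth recovery of NS1-expressing budding yeast. Cells grown overnight at 30C in -URA glucose medium, washed, resuspended and diluted 1:100 in 2% galactose assay medium, pH 6.0. Same strain lacking NS1 served as positive control.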
# The depositor's hits bear a star; i = inactive; ? = inconclusive; . = no result given. Unless noted, calls follow the shape of the full dose curve.
SMILES,Pf growth 48h,Pf growth 96h,CHX counter,Shiga inhibitor,SARS PLP yeast,NS1 inh
CC(C)n1nnnc1SCC(=O)c1ccc2c(c1)OCCO2,47%,194%,36*,42*,1%,-6%
COc1cc(OC)c(OC)cc1CNC(C)C(O)c1ccccc1 (stereo not drawn),-14%,-19%,-4,-12,0%,3%
COc1ccc(C2=CC(c3ccc(OC)c(OC)c3)c3c(c4ccccc4oc3=O)O2)cc1OC (stereo not drawn),2.6µM*,8.3µM*,1,41,-2%,4%
O=C(Nc1ccc(CN2CCOCC2)cc1)c1ccc2ccccc2c1,24%,?,59*,46*,8%,-2%
COc1ccc(N2CC(C(=O)Nc3nnc(SCc4cccnc4)s3)CC2=O)cc1 (stereo not drawn),?,13µM*,4,16,-7%,-1%
CCCNC(=O)c1ccccc1NC(=O)c1ccc(CSc2ccccc2)cc1,13µM*,?,17*,26*,-27%,-33%
COc1ccc(-c2c(-c3ccccc3)c(C(=O)C(=O)NCCCN(C)C)n3ccc4cc(OC)c(OC)cc4c23)cc1OC,.,2.9µM*,-7,-10,2%,4%
Cc1cc(C)n2nc(SC3CCCCN(C(=O)c4ccc(F)cc4)C3=O)nc2n1 (stereo not drawn),1%,25%,-7,-20,2%,?
O=c1c2ccccc2[nH]c2ccc(O)cc12,-10%,?,3,16,-15%,1%
c1ccc2c(C3CCO3)cccc2c1 (stereo not drawn),42%,55%,.,.,-1%,.
CCOCC(=O)Nc1ccc(C(=O)Nc2ccccc2Cl)cc1,45%,78%,26*,31,-2%,-5%
COCCCNC(c1ccccc1)c1ccncc1 (stereo not drawn),-2%,2.6µM*,-2,-7,4%,1%
Cc1cc(N2C(=O)C3CC=CC(C)C3C2=O)no1 (stereo not drawn),13%,21%,-4,-9,5%,8%
COc1ccc(-c2[nH]ncc2CN(C)C(C)c2cccs2)c(F)c1 (stereo not drawn),-21%,12µM*,-2,-8,-1%,2%
O=C(CCl)c1ccc(Oc2ccc(C(=O)CCl)cc2)cc1,?,-8%,.,.,.,.
O=C(COC(=O)c1cc[n+]([O-])cc1)Nc1cccc(Cl)c1Cl,12µM*,17%,7,33,3%,.
COc1ccc2cc3cc(C(=O)NC(C)C)oc3nc2c1,.,2.9µM*,48*,75*,-17%,-15%
O=C1CSC(c2ccccc2F)N1c1ccccc1 (stereo not drawn),-16%,8.3µM*,-1,-7,-5%,3%
NC(=O)NC(=O)COC(=O)c1ccc2noc(-c3ccccc3)c2c1,11%,11%,-4,44,-2%,6%
CC(C)COc1cccc(C(=O)Nc2ccc(S(=O)(=O)N3CCOCC3)cc2)c1,?,.,-3,-4,2%,3%
CC1CCCN(C2(O)C(=O)Nc3c(C(F)(F)F)cccc32)C1 (stereo not drawn),4.1µM*,-13%,9.4*,24,0%,3%
CC(=O)c1ccccc1NC(=O)COC(=O)c1cc[n+]([O-])cc1,.,.,.,.,6%,.
Cc1ccc(-c2[nH]ncc2/C=N/n2c(COc3ccccc3)nc3ccccc3c2=O)cc1,12µM*,10µM*,29*,42,-6%,12%
CC1=C(C(=O)OCc2ccccc2)C(c2cccnc2)c2c(n(C)c(=O)n(C)c2=O)N1 (stereo not drawn),?,-1%,5,-27,3%,5%
CCN(CC)C1CCN(C(=O)c2cc(COc3ccc(F)cc3Cl)on2)C1 (stereo not drawn),-7%,-28%,20,3,-1%,4%
SMILES,Pf growth 48h,Pf growth 96h,CHX counter,Shiga inhibitor,SARS PLP yeast,NS1 inh
O=C(N/N=C\c1ccccc1)c1sccc1-n1cccc1,57%,41%,26*,49*,-4%,-14%
CCOC(=O)N1CCN(c2c(NCC3CCN(Cc4cccc(C)c4)CC3)c(=O)c2=O)CC1,8%,6.6µM*,-3,-14,1%,7%
Cc1cc(Cl)cc(Cl)c1OCCOc1cccc2cccnc12,.,4.1µM*,9,13,0%,-54%
CCC(C)(C)NC(=O)C(c1cccn1C)N(C(=O)Cn1nnc2ccccc21)c1ccc(OC)cc1OC (stereo not drawn),8.3µM*,6%,5,13,11%,-9%
COc1ccc2c(c1OC)C(=O)N(c1cccc(C)c1)C2,172%,-20%,41*,49*,-24%,-36%
Cc1c(C(=O)N2CCN(c3ccccc3)CC2)sc2ncnc(N3CCN(c4ccccn4)CC3)c12,?,30%,-6,-5,-14%,12%
Cc1cc(C)cc(NC(=O)COc2ccc(C(=S)N3CCOCC3)cc2)c1,?,7%,-2,-9,1%,.
OC1CCN(C(c2ccc3ncccc3c2)c2nnnn2C2CCCCC2)CC1 (stereo not drawn),?,0%,-6,18,-1%,-7%
CCOC(=O)N1CCN(Cc2nc(-c3ccccc3)no2)CC1,41%,.,19,62*,0%,-9%
O=C(CSc1nnc2sc3ccccc3n12)c1ccco1,62%,2%,40*,100*,-6%,-5%
O=c1ccc2cc3ccoc3cc2o1,49%,37%,1,-4,1%,-8%
CN(CCC#N)C(=O)COC(=O)c1ccc2c(c1)C(=O)N(C1CCCCC1)C2=O,5%,9%,7,-4,.,8%
Cc1ccc(CN2CCc3c(OCC(=O)Nc4cc(C)ccc4C)cccc3C2=O)cc1,?,5.9µM*,2,2,-3%,4%
Cc1ccccc1-c1noc(-c2ccc(O)cc2)n1,13%,5%,52*,65*,-27%,-64%
CCn1c(=O)c(=O)[nH]c2cc(C(=O)NCc3ccc(F)cc3)ccc21,3%,11%,-8,-5,8%,6%
Cc1cc(Cl)ccc1OCCCC(=O)NCCN1C(=O)S/C(=C\c2cccnc2)C1=O,16%,?,31*,40,3%,12%
CC(C)(C)c1ccc(C(=O)NCCN2CCCC2)cc1,14%,17%,2,-4,1%,0%
CCOc1ccc(/C(O)=C2/C(=O)C(=O)N(CC3CCCO3)C2c2ccco2)cc1 (stereo not drawn),-2%,0%,15*,42*,1%,15%
CCOc1cc(S(=O)(=O)N2CCN=C2Cc2ccccc2)ccc1F,-1%,?,1,-5,1%,0%
CC(=O)Nc1ccc(NC(=O)CSc2ncc(C(=O)Nc3ccccc3)c(=O)n2C)cc1,14%,13%,.,.,-1%,.
Cc1nn2c([nH]c(=O)c3ccccc32)c1C=O,?,12µM*,-3,-9,-7%,-178%
COc1ccc(C(=O)NC(=S)N2CCNC(=O)C2)cc1Br,1%,-18%,-7,-2,0%,7%
COC(=O)c1c(NC(=O)CN2CCC3(O)CCCCC3C2c2ccccc2OC)sc(C)c1C (stereo not drawn),5.2µM*,?,6,-1,-29%,-14%
